Source: PubChem BioAssay
This is a sample that favours compounds with a hit; in the whole collection about 7.2% have one here.
SUMO Mot1 rescue: inhibitors of SUMOylation pathway: yeast Mot1-301 growth rescue | growth rescue, % at 18.8 µM | S. cerevisiae Mot1-301 growth rescue, ATP luminescence, 38.5C; percent above DMSO median, 100 means doubled | AID 2716 | 1% of 320,000 active;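 active = every valid replicate shows activation above 250% relative to neutral control wells; inactive = the rest, any valid replicate at or below 250%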
VLA-4 inh: inhibition in a human VLA-4 binding assay; P13612; VLA-4 expressing cells, ligand binding flow cytometry; inhibition, % (about 7 µM as worked out from the volumes in the protocol); 0.2% of 330,000 active; in the data active = inhibition above about 50%
Target sequence (P13612 whole entry, looked up): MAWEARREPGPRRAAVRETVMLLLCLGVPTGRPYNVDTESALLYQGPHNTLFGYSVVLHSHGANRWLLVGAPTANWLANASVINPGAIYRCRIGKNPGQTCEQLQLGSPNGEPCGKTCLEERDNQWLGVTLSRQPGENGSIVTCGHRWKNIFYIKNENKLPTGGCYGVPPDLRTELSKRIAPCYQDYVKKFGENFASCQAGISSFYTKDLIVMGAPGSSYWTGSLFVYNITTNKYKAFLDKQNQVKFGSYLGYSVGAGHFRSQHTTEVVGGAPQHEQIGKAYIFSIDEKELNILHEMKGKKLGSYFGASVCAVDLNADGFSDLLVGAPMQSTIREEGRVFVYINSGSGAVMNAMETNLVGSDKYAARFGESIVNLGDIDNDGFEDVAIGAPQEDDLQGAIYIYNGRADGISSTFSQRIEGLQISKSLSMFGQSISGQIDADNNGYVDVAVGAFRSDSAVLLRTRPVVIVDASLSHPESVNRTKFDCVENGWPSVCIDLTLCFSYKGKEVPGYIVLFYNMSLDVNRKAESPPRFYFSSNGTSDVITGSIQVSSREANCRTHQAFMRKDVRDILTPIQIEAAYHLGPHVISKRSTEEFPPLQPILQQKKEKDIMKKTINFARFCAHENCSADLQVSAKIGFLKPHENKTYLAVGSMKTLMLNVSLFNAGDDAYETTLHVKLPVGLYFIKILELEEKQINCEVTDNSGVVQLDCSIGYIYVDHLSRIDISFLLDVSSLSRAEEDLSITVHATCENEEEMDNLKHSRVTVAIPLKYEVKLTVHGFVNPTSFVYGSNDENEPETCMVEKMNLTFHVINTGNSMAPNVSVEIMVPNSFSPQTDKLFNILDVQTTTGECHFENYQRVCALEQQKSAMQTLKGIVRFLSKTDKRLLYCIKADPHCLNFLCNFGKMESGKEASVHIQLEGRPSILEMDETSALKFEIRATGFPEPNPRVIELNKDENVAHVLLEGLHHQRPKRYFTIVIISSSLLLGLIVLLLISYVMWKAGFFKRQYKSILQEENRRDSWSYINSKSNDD
Efflux pump inh: antifungal efflux pump inhibition, Nile Red retention | S. cerevisiae Candida pump triplex | inhibition, % at 10 µM | 0.44% of 330,000 active | AID 485275;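 active = plate passing quality check with inhibition over a set limit, or well fluorescence over plate mean plus 4 SD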;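 also: Nile Red retained in pooled yeast measured as flow cytometry median fluorescence; higher means more Nile Red kept so more efflux inhibition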
Bfl-1 A1 inh: inhibitors of the anti-apoptotic protein A1, read as caspase activation. MEF A1-2A-BIM cells, Caspase-Glo 3/7 luminescence, 3 h; percent of clofoctol response, vehicle zero. caspase activation, % (concentration not given with the values). 0.066% of 330,000 active;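 active = over half of replicate activation scores above 10%, or exactly half above 10 with the replicate mean above 10; inconclusive = replicate mean below 10 yet half the replicates above 10; inactive = over half of replicates below 10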
ALR H2O2 inh: inhibitors of human sulfhydryl oxidase ALR | P55789 | purified ALR, DTT oxidation, H2O2 HRP-luminol luminescence | inhibition, % (no concentration beside the values) | 3.8% of 290,000 active;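 active = mean replicate inhibition above about 79%, with every replicate also reaching it, limit read from the data; inconclusive = only one of the two criteria met; inactive = mean below limit and not every replicate reaching it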
AHR activator: activators of human aryl hydrocarbon receptor; AHR-responsive luciferase reporter cells, luminescence; 2.5% of 320,000 active; activation, % at 5 µM; in the data active = activation above about 47%
Each line names hits and unclear results; the compound was inactive in the other large screens.

CCc1ccc(N2C(=O)Cc3c2nc(N)c(C#N)c3N)cc1	AHR activator 52.1
S=c1nc(-c2ccccc2)[nH]c2ccccc12	AHR activator 57.4 (no result: SUMO Mot1 rescue)
O=[N+]([O-])c1ccc(NNS(=O)(=O)c2cc(Cl)ccc2Cl)nc1	ALR H2O2 inh 99.5 (no result: AHR activator)
CC(C)(c1ccc(O)cc1)c1ccc(O)cc1	ALR H2O2 inh 91.3
Nc1cnc(Nc2ccc(Br)cc2)nc1N	ALR H2O2 inh 96
CCOc1ccccc1NC(=O)Nc1ccc(Cl)cc1	AHR activator 52.7
N#CC1=C(SCC(=O)Nc2cccc3cccnc23)NC(=O)C(C#N)C12CCCCC2 (stereo not drawn)	none
CCCn1nc(NC(C)=O)c2cc3cccc(C)c3nc21	AHR activator 48
NNc1cc(C(=O)O)ccc1Cl	none
CN(CCOc1ccc(Cl)cc1)C(=O)C1CCN(C(=O)c2ccc(Cl)cc2)CC1	none
CCN(CC)c1ccc(/C=N/NC(=O)c2ccc3nc[nH]c3c2)c(O)c1	ALR H2O2 inh 97.0
Cn1c(=NC(=O)CSCC(=O)N2CCCC2)sc2ccccc21	none
O=C(O)CN1C(=O)/C(=C2\C(=O)N(Cc3ccccc3Cl)c3ccccc32)SC1=S	Bfl-1 A1 inh inconclusive, AHR activator 60 (no result: ALR H2O2 inh)
Cc1ccc(CSCC(=O)NCc2ccc(F)cc2)cc1	none (no result: SUMO Mot1 rescue)
CCOc1ccc(NCc2cccn2-c2nnc(N3CCC(C(=O)NCCCN4C(C)CCCC4C)CC3)s2)cc1 (stereo not drawn)	ALR H2O2 inh 99
COc1ccc(-c2ccc(CCC(=O)O)n2NC(N)=O)cc1	none
CCOc1ccc(/C=N/Nc2nc(C)cs2)c(O)c1	none (no result: AHR activator)
CN1C=CC=C/C1=C(\C#N)c1nc2ccccc2[nH]1	ALR H2O2 inh 99
CNC(=S)NNC(=O)COc1ccc(C)c(C)c1	ALR H2O2 inh 90
COc1ccc(CCN2C(=O)CSC2=S)cc1OC	none
CSc1ccc(CN(C)C(C)C(=O)NCc2ccccc2)cc1 (stereo not drawn)	none
COc1ccc(OCC(=O)Nc2cccc(C(=O)Nc3ccccc3C(=O)O)c2)cc1	none
CCc1ccc(NC(=O)CSc2nnc(Cn3c(=O)sc4ccccc43)n2C)cc1	AHR activator 78
S=c1[nH]nc(-c2ccc(Br)cc2)n1Cc1ccco1	ALR H2O2 inh 88
O=C(N/N=C/c1ccc2c(c1)OCO2)c1ccc2c(c1)OCCO2	none
COc1cc2c(cc1NC(=O)CSc1nnc(Cc3cccs3)n1C)oc1ccccc12	AHR activator 47
O=C(Nc1ccccc1Cl)c1cnccn1	none
Cc1c(C#N)c(NC(=O)CCl)n(Cc2ccccc2)c1C	ALR H2O2 inh 96
O=C(CSc1nccc(=O)[nH]1)Nc1ccc(F)c(Cl)c1	ALR H2O2 inh 99.5
O=c1cc(-c2ccc(O)cc2)oc2c([C@@H]3O[C@H](CO)[C@@H](O)[C@H](O)[C@H]3O)c(O)c([C@@H]3O[C@H](CO)[C@@H](O)[C@H](O)[C@H]3O)c(O)c12	none (no result: ALR H2O2 inh)
O=C(Nc1ccccc1N1CCCCC1)c1cnccn1	ALR H2O2 inh 97.4
COc1cc(/C=N/NC(=O)c2ccc(CSc3nncn3C)cc2)cc(OC)c1O	ALR H2O2 inh 99.6
Nc1cc(-c2ccccc2)ccc1O	ALR H2O2 inh 98.8
CN(C)/C=C(\C#N)C(=O)c1cccc(Oc2ccc(Br)cc2)c1	none
CCOc1ccc(N2CC(C(=O)Nc3cc(C)on3)CC2=O)cc1 (stereo not drawn)	AHR activator 76
Cc1cccc(-c2nc(CS(=O)CC(=O)NC3CCCCC3)c(C)o2)c1 (stereo not drawn)	ALR H2O2 inh 99
O=[N+]([O-])CC1(n2nc3ccccc3n2)CCCCC1	none (no result: ALR H2O2 inh)
O=C(O)C/C=C(/NC(=O)OCc1ccccc1)C(=O)OCc1ccccc1	none
O=C(N/N=C/c1cc(Br)cc(Cl)c1O)c1ccc2c(c1)OCO2	none
CC(=O)C(Cc1ccccc1)NC(=O)CN1CCN(Cc2ccccc2)CC1 (stereo not drawn)	none
N/C(=N\OC(=O)c1ccc(Cl)cc1Cl)c1ccncc1	none
COc1ccccc1NC(=O)/C(C#N)=C/c1cc([N+](=O)[O-])ccc1N1CCCC1	none
CS(=O)(=O)N1CCN(C(=O)CCC2CCCC2)CC1	SUMO Mot1 rescue 332
N#Cc1nc(-c2cccs2)oc1N1CCOCC1	none
COCC(C)N=Cc1c(O)[nH]c2ccccc12 (stereo not drawn)	ALR H2O2 inh 99
CC(=O)Nc1cccc(C(=O)/C=C/c2ccc(N(C)C)cc2)c1	ALR H2O2 inh 99
CC1=CC(=C(C#N)c2nc3ccccc3s2)C=C(C)N1CC1CCCO1 (stereo not drawn)	ALR H2O2 inh 95.3
Cc1oc(-c2ccccc2)nc1CS(=O)CC(=O)NC1CCCCCC1 (stereo not drawn)	ALR H2O2 inh 100
Cc1ccc(-c2nc3cc(C)ccc3o2)cc1	none
O=C(Cn1cnc2ccccc21)N/N=C/c1cccnc1	none
CCOP(=O)(OCC)C(Nc1ccc(OC)cc1)c1ccco1 (stereo not drawn)	ALR H2O2 inh 94.9
COc1ccccc1NC(=O)CSc1nc(N)c(-c2ccccc2)c(=O)[nH]1	none
O=C(COC(=O)C1CCN(S(=O)(=O)c2ccc3c(c2)OCCO3)CC1)Nc1cc(C(F)(F)F)ccc1Cl	none
CCOC(=O)c1noc(C)c1C(=O)Nc1nc(C)cc(C)n1	none
O=C(c1ccc(Cl)cc1)N1CCC(C(=O)N2CCCc3ccccc32)CC1	none
O=C1Nc2cc(Cl)c(Cl)cc2N(O)N1c1ccc(Cl)c(Cl)c1	AHR activator 57
NCCNC(=O)c1c(NC(=O)c2ccccc2)sc2c1CCCC2	none
Cc1ccc(NC2CCCN(C(=O)CCn3nccc3C)C2)cc1C (stereo not drawn)	ALR H2O2 inh 99.4
CNc1nn(-c2cccc(Cl)c2)nc1N	ALR H2O2 inh 98.7
CCn1c(=O)c(CCC(=O)NCC2CCCO2)c(C)c2c(C)nn(-c3ccccc3)c21 (stereo not drawn)	none
COc1ccc(NC(=O)N(CCO)Cc2cc3c(C)cc(C)cc3[nH]c2=O)cc1	none
O=[N+]([O-])c1ccc2nc(-c3ccc(Cl)cc3)n(OCc3ccccc3)c2c1	none
